Measured values from ChEMBL document CHEMBL3988442, “University of Dundee, Small-Polar-MMV Screening Library” (2021).
The campaign covered roughly 85,000 compounds. About 440 (0.52%) showed an effect of 50% or more. What follows is part of a selection rich in strong results, with near analogues and random picks from the rest.

Assay: In vitro enzyme assay to detect hydrolysis of chlorophenol red-beta-D-[…] directly proportional to the number of Toxoplasma stably expressing beta-galactosidase
Assay type: functional, organism-based, Toxoplasma gondii
Set-up: scale not given: in the data most compounds retested in dose-response had high values

Compound | Percent Effect (50 µM) [%] | Percent Effect (10 µM) [%]
CN(C)C(=O)c1ccc2ncnc(N3CCCC3)c2c1 | -3.186 | –
O=C(O)C(F)(F)F.O=C([C@H]1CN(Cc2ccc(F)cc2)C[C@H]2OCC[C@@H]12)N1CCCO1 | – | 0.4926
CC(C)c1cc(=O)[nH]c(C(C)(C)N)n1.Cl | – | 21.75
CN1CCC(c2n[nH]cc2-c2ccnc(N)c2)C1 (centres undefined) | – | -7.314
CC(C)(C)OC(=O)NCCCOC1CCNCC1 | 10.6 | –
CCn1nc(C)c2nnn(CC(=O)Nc3cccc(F)c3)c(=O)c21 | – | -2.626
CCCc1noc(COc2nc(C)no2)n1 | 3.348 | –
CN(C)c1cc(CNC(=O)c2ccncc2)ccn1 | -1.688 | –
CCN(CC)C(=O)c1ccccc1N(C)S(C)(=O)=O | -4.295 | –
O=C(NCCc1ccccc1F)C1CCNCC1 | -5.827 | –
CC(C)CC(=O)N1CC[C@H]2N(C)CC[C@@]2(C(=O)Nc2ccccc2)CC1.O=C(O)C(F)(F)F | – | 95.11
COc1ccc(F)c(-c2cc(NCCO)nc(N)n2)c1 | – | 0.663
Cc1cc(C)n(CC(=O)N2CC(C)OCC2(C)C)n1 (centres undefined) | 5.036 | –
CCCC(=O)N(C)Cc1cccc(OC(C)C)c1 | – | 0.05359
CCN(Cc1cccc(F)c1)C1CCS(=O)(=O)C1 (centres undefined) | -4.951 | –
CNC(=O)CN1CCCC(CO)(CCCOC)C1 (centres undefined) | 5.203 | –
CCC(C)(NCc1cc(F)ccc1F)C(N)=O (centres undefined) | -22.31 | –
COc1ccc(N2Cc3nc(N)ncc3C2=O)cc1Cl | – | -32.44
Cn1nc(-c2nc(C(C)(C)C)no2)ccc1=O | 3.371 | –
Cc1ccsc1CN(C)C(=O)C(CN)c1ccccc1 (centres undefined) | -6.582 | –
N#Cc1ccc(CN2CCCC2=O)cc1 | 8.336 | –
O[C@@H]1CN(c2cnc3ccccc3n2)CC[C@H]1c1ccc2c(c1)OCO2 | – | 20.57
O=C(NCc1c[nH]nn1)C1(Cc2ccccc2)CCC1 | -1.868 | –

Compound | Percent Effect (50 µM) [%] | Percent Effect (10 µM) [%]
CC(N)C1(N2CCOCC2)CCCC1 (centres undefined) | -11.55 | –
CSCC(=O)N1CCN(Cc2nccn2C)CC1 | 0.586 | –
CCCn1c(N2CCCCC2)nc2c(C)nn(C)c2c1=O | – | 85.32
Cc1c(N)cnn1C1CCOCC1 | -9.55 | –
CCc1ncc(C(=O)c2ccc(OC)cc2)n1C | – | -0.6627
CCN(CC)CCNc1nc(C(C)C)nc2c(C)nn(CC)c12 | – | 58.79
COc1cc(-c2cnnc(NCCCOC(C)C)n2)cc(OC)c1OC | – | 4.137
CCn1cc(C(=O)NCCCC(N)=O)c2ccccc21 | -17.15 | –
COC(=O)C1CCN(C(=O)C2CCCO2)CC1 (centres undefined) | -8.272 | –
Cc1cc(NCCCOC(C)C)c2nncn2n1 | – | 73.87
CNCC(=O)Nc1ccccc1OC | 7.8 | –
COCCNc1cc(C)nn2cnnc12 | – | 70.24
Cc1nc(N2CCN(C(=O)C3CC3)CC2)c2c(n1)c(C)nn2C | – | 0.4782
CN(Cc1cccnc1)C(=O)c1cccc(Cl)c1 | 11.97 | –
NC(=O)CN(CCCO)Cc1ccccc1 | -1.308 | –
CN(C)Cc1cccc(C(=O)N[C@@H]2CCOC[C@H]2O)c1 | -6.19 | –
CCn1nc(C)c2ncnc(NCCCn3ccnc3)c21 | – | 9.36
COc1cc2cc(C(=O)O)n(C)c2c(OC)c1OC | – | -3.347
OC1CCN(Cc2c(-c3ccco3)[nH]c3ncccc23)CC1 | – | -9.681
CN(C)CCNCCC(c1ccccc1)C1CCOC(C)(C)C1.O=C(O)C(=O)O (centres undefined) | – | -5.061
CCc1noc(CC)c1CNC(=O)Nc1ncnn1C | 67.97 | –
CN1CCN(Cc2c(-c3ccco3)[nH]c3ncccc23)CC1 | – | 84.72
COc1ccc(Cl)cc1CNCCSc1nnnn1C | -8.775 | –

Compound | Percent Effect (50 µM) [%] | Percent Effect (10 µM) [%]
CCn1nc(C)c(NC(=O)c2cc(NC(=O)C3CC3)n(C)n2)c1C | – | 0.1763
CC(C)c1ccc(C(CN)N2CCc3sccc3C2)cc1 (centres undefined) | – | 87.38
CCc1nnsc1C(=O)N1CCc2sccc2C1 | -20.28 | –
CC(C)C(O)CCNS(=O)(=O)c1ccccc1 (centres undefined) | 62.33 | –
Cc1ncc(CN2CCOC(c3ccc(-c4cc[nH]n4)cn3)C2)s1 (centres undefined) | – | -16.2
Cc1c(Cl)cccc1NC(=O)CSc1nnc[nH]1 | -6.056 | –
CCC1(CN)OCCc2ccccc21 (centres undefined) | 4.501 | –
Cn1ncc(C(=O)N2CCN(S(C)(=O)=O)CC2)c1Cl | – | 77.51
O=C(CN1CCCC(c2ccn[nH]2)C1)Nc1nc2c(s1)CCCC2 (centres undefined) | – | 31.73
NC(=O)[C@@H]1Cc2ccccc2CO1 | 9.404 | –
COc1cc(Br)ccc1CCCNC(=O)C(C)O (centres undefined) | 0.2477 | –
COc1ccc(CCC(=O)NCCNC(C)=O)cc1 | 21.36 | –
CCCC(=O)N1CCN(C(=O)NCC)CC1 | 54.38 | –
CC(NC(=O)NCCOc1ccc(Cl)cc1)c1nncn1C (centres undefined) | – | 2.548
Cl.c1csc(-c2noc(C3CNC3)n2)c1 | – | 42.66
Cc1c[nH]nc1C1CCN(C(=O)C2CCOCC2)C1 (centres undefined) | – | 9.496
CCC(C#N)NC(=O)c1ccc(Oc2cccnc2)cc1 (centres undefined) | – | -3.821
CC(C)c1cc(NC(=O)c2ccncc2)[nH]n1 | – | 64.12
CC(C)NC(=O)CNCc1ccc(Br)o1 | 0.3067 | –
NCc1ccc(OCC(F)F)cc1 | -2.459 | –
COCc1nnc(-c2ccc3c(c2)OCO3)o1 | 23.78 | –
CNc1oc(-c2ccc(S(=O)(=O)N(C)C)o2)nc1C#N | – | 44.93
COc1ccc(C)cc1NC(=O)Cn1ccnc1 | 17.12 | –
